Laboratory results taken from the supplement of paper PMC10849652.
Targets with a hit are over-represented here; the source holds about 7,900 in all. About 0.6% of all pairs of compound and target were hits.

Assays:
Experiment in all cases: log2 fold change, soluble protein after heating vs DMSO (PISA); higher = thermal stabilisation; K562 cells, 10 uM, 30 min; active = over 0.2 and 3.5 SD of the protein, either way, in both replicates (recomputed)
IRAK-1-4 Inhibitor I = compound: C1COCCN1CCN2C3=CC=CC=C3N=C2NC(=O)C4=CC(=CC=C4)[N+](=O)[O-] [IRAK-1-4 Inhibitor I]
In short: (§1)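 K562 cells at 2×10^6 cells/mL were treated for 30 min with 10 μM compound, and aliquots were heated for 3 min over 48°C-58°C before pooling. Extraction used PBS with 0.5% NP-40 at 4°C, and soluble protein was the supernatant after 21,000xg for 90 min, measured by TMTpro 16plex LC-MS/MS with channel sums equalised. Thermal stability values, relative to control samples and from duplicates, are log2 fold changes.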

ibrutinib = compound: C=CC(=O)N1CCC[C@@H](n2nc(-c3ccc(Oc4ccccc4)cc3)c3c(N)ncnc32)C1 [ibrutinib]
In short: as §1

[1] = compound: CC(=O)c1cnc2ccc(-c3cc(Cl)c(O)c(Cl)c3)nc2c1N[C@H]1CC[C@H](CN(C)C)CC1
In short: as §1

ralimetinib = compound: CC(C)(C)Cn1c(N)nc2ccc(-c3[nH]c(C(C)(C)C)nc3-c3ccc(F)cc3)nc21 [ralimetinib]
In short: as §1

[2] = compound: CC(C)(O)CC(=O)NCCn1ccc2ncnc(Nc3ccc(Oc4cccc(C(F)(F)F)c4)c(Cl)c3)c21
In short: as §1

[3] = compound: CC(C)C1=C2N=C(C=C(N2N=C1)NCC3=CC=CC=C3)NCCCCCCN
In short: as §1

[4] = compound: CC(C)C[C@@H](C=O)NC(=O)[C@H](CC(C)C)NC(=O)[C@H](CC(C)C)NC(=O)OCc1ccccc1
In short: as §1

pinometostat = compound: CC(C)N(C[C@H]1O[C@@H](n2cnc3c(N)ncnc32)[C@H](O)[C@@H]1O)[C@H]1C[C@@H](CCc2nc3cc(C(C)(C)C)ccc3[nH]2)C1 [pinometostat]
In short: as §1

[5] = compound: CC1=C(C(CC(=O)N1)C2=CC=C(C=C2)C(F)(F)F)C(=O)NC3=C(C=C4C(=C3)C=NN4)F
In short: as §1

[6] = compound: CC1=C(C2=C(C=C1)C(=O)C3=CC=CC=C3N2CCCN)C
In short: as §1

[7] = compound: CC1=C(C=C(C=C1)NC(=O)C2=CC(=CC=C2)C(C)(C)C#N)NC3=CC4=C(C=C3)N=CN(C4=O)C
In short: as §1

[8] = compound: CC1=C(C=C(C=C1)NC(=O)C2=CC(=CC=C2)N(C)C)NC(=O)C3=CC=C(C=C3)O
In short: as §1

[9] = compound: CC1=CC=C(C=C1)SC2=C3C=C(SC3=CN=C2)C(=O)N
In short: as §1

[10] = compound: CC1=NC(=CC=C1)C2=C(N=C(N2)C(C)(C)C)C3=CC4=NC=CN=C4C=C3
In short: as §1

Nexturastat A = compound: CCCCN(Cc1ccc(C(=O)NO)cc1)C(=O)Nc1ccccc1 [Nexturastat A]
In short: as §1

vemurafenib = compound: CCCS(=O)(=O)Nc1ccc(F)c(C(=O)c2c[nH]c3ncc(-c4ccc(Cl)cc4)cc23)c1F [vemurafenib]
In short: as §1

[11] = compound: CCCS(=O)(=O)Nc1ccc(F)c(C(=O)c2c[nH]c3ncc(Cl)cc23)c1F
In short: as §1

[12] = compound: CCCc1cc(C)[nH]c(=O)c1CNC(=O)c1cc(-c2ccnc(N3CCN(C)CC3)c2)cc2c1cnn2C(C)C
In short: as §1

givinostat = compound: CCN(CC)Cc1ccc2cc(COC(=O)Nc3ccc(C(=O)NO)cc3)ccc2c1 [givinostat]
In short: as §1

barasertib = compound: CCN(CCCOc1ccc2c(Nc3cc(CC(=O)Nc4cccc(F)c4)[nH]n3)ncnc2c1)CCOP(=O)(O)O [barasertib]
In short: as §1

Measured: log2 fold change

HIKESHI (UniProt Q53FT3)
active: ralimetinib -0.305
inactive: IRAK-1-4 Inhibitor I 0.013 | ibrutinib -0.041 | [1] 0.023 | [2] -0.045 | [3] -0.007 | [4] -0.194 | pinometostat 0.062 | [5] -0.043 | [6] 0.061 | [7] -0.138 | [8] -0.051 | [9] 0.003 | [10] -0.011 | Nexturastat A -0.037 | vemurafenib 0.027 | [11] 0.003 | [12] -0.033 | givinostat -0.008 | barasertib 0.011

GBE1 (UniProt Q04446)
inactive: IRAK-1-4 Inhibitor I -0.241 | ibrutinib -0.026 | [1] -0.102 | ralimetinib 0.051 | [2] -0.074 | [3] -0.23 | [4] 0.027 | pinometostat 0.186 | [6] 0.04 | [8] 0.08 | [9] 0.128 | [10] 0.014 | Nexturastat A 0 | vemurafenib 0.162 | [11] 0.065 | [12] 0.005 | givinostat 0.038 | barasertib 0.109

GSR (UniProt P00390)
UniProt P00390, sequence (P00390 whole entry, looked up): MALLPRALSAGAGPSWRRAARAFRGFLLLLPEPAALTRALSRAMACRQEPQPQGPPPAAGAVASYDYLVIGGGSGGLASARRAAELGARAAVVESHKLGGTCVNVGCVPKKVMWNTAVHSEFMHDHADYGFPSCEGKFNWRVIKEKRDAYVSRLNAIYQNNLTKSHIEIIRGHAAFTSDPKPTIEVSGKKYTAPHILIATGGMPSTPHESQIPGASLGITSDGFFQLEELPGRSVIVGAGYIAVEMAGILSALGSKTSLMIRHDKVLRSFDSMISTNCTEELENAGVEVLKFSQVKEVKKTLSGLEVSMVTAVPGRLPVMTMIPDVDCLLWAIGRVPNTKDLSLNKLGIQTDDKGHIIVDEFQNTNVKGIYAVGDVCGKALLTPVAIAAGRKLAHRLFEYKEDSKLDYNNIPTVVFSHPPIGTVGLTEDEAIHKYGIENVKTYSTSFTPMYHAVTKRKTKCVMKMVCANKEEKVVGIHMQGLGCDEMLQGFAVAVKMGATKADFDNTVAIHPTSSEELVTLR
active: givinostat -0.253
inactive: IRAK-1-4 Inhibitor I 0.037 | ibrutinib -0.005 | [1] -0.011 | ralimetinib -0.021 | [2] -0.015 | [3] 0.082 | [4] 0.023 | pinometostat -0.05 | [5] -0.005 | [6] -0.003 | [7] -0.011 | [8] 0.022 | [9] 0.016 | [10] 0.007 | Nexturastat A -0.073 | vemurafenib -0.027 | [11] 0.02 | [12] -0.026 | barasertib -0.03

FAM91A1 (UniProt Q658Y4)
UniProt Q658Y4, sequence (Q658Y4 whole entry, looked up): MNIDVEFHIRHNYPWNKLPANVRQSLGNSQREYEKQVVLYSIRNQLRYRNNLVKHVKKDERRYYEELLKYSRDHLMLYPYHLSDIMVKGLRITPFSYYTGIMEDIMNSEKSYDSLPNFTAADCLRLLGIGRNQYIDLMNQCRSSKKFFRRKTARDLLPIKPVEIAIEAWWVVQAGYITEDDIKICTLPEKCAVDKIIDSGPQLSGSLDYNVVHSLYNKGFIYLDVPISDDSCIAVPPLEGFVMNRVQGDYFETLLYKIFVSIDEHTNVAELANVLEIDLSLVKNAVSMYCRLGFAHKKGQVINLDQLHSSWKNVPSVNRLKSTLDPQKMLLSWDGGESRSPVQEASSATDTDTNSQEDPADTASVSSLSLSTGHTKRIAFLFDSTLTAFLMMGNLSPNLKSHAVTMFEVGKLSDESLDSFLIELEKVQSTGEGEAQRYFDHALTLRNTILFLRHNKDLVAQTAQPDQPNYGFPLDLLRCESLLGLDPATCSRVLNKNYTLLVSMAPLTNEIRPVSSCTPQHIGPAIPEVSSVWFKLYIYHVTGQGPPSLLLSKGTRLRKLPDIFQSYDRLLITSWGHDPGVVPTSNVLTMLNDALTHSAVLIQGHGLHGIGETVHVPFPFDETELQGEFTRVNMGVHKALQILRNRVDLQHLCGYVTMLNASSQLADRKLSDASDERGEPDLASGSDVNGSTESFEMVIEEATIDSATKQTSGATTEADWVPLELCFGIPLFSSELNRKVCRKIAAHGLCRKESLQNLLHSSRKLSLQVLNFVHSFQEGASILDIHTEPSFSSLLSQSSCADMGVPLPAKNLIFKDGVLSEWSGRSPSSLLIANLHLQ
active: Nexturastat A 0.286
inactive: IRAK-1-4 Inhibitor I 0.092 | ibrutinib -0.025 | [1] -0.025 | ralimetinib 0.076 | [2] -0.198 | [3] -0.041 | [4] 0 | pinometostat 0.134 | [5] 0.018 | [6] 0.083 | [7] 0.035 | [8] 0.034 | [9] -0.036 | [10] -0.048 | vemurafenib -0.055 | [11] 0.051 | [12] 0.07 | givinostat 0.024 | barasertib 0.06

FASTKD1 (UniProt Q53R41)
inactive: IRAK-1-4 Inhibitor I 0.016 | ibrutinib -0.186 | [1] -0.043 | ralimetinib 0.013 | [2] -0.316 | [3] -0.047 | [4] 0.116 | pinometostat 0.038 | [5] -0.345 | [6] 0.2 | [7] -0.066 | [8] -0.138 | [10] 0.017 | Nexturastat A 0.013 | vemurafenib 0.065 | givinostat 0.156 | barasertib 0.096

HDAC7 isoform 5 (UniProt Q8WUI4)
active: [1] -0.561
inactive: IRAK-1-4 Inhibitor I 0.094 | ibrutinib -0.007 | ralimetinib -0.123 | [2] -0.031 | [3] 0.108 | [4] 0.036 | pinometostat 0.035 | [5] 0.029 | [6] 0.065 | [7] -0.01 | [8] 0.028 | [9] -0.043 | [10] -0.002 | Nexturastat A 0.108 | vemurafenib 0 | [11] -0.009 | [12] -0.014 | barasertib 0

GOLGA8R (UniProt I6L899)
UniProt I6L899, sequence (I6L899 whole entry, looked up): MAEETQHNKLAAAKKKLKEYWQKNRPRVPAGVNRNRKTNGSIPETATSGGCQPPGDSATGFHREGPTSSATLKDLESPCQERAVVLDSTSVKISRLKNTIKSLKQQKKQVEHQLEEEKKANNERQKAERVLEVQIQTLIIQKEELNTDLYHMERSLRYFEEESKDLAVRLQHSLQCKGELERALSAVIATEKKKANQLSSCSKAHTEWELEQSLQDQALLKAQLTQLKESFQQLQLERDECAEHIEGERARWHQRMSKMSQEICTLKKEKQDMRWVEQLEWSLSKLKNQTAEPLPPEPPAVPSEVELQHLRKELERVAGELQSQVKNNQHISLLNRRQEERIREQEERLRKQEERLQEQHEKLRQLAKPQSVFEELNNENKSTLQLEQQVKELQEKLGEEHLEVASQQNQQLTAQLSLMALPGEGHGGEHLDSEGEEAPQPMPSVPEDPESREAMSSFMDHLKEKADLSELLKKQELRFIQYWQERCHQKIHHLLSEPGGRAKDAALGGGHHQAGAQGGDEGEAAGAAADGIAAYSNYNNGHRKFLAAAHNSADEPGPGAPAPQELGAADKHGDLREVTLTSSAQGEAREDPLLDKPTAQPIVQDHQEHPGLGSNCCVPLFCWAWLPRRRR
inactive: IRAK-1-4 Inhibitor I 0.003 | ibrutinib 0.04 | [1] -0.106 | ralimetinib 0.247 | [3] 0.227 | [4] 0.177 | pinometostat 0.035 | [6] 0.201 | [8] -0.037 | [9] 0.041 | [10] -0.205 | vemurafenib 0.06 | [11] -0.086 | givinostat 0.223 | barasertib 0.048

HSPA2 (UniProt P54652)
active: [3] -0.441
inactive: IRAK-1-4 Inhibitor I 0.008 | ibrutinib -0.006 | [1] -0.28 | ralimetinib 0.01 | [4] 0.041 | pinometostat 0.05 | [5] 0.023 | [7] -0.109 | [8] 0.046 | [10] -0.039 | [12] 0.057 | givinostat 0.13 | barasertib -0.004

FLNA (UniProt P21333)
UniProt P21333, sequence (P21333 whole entry, looked up): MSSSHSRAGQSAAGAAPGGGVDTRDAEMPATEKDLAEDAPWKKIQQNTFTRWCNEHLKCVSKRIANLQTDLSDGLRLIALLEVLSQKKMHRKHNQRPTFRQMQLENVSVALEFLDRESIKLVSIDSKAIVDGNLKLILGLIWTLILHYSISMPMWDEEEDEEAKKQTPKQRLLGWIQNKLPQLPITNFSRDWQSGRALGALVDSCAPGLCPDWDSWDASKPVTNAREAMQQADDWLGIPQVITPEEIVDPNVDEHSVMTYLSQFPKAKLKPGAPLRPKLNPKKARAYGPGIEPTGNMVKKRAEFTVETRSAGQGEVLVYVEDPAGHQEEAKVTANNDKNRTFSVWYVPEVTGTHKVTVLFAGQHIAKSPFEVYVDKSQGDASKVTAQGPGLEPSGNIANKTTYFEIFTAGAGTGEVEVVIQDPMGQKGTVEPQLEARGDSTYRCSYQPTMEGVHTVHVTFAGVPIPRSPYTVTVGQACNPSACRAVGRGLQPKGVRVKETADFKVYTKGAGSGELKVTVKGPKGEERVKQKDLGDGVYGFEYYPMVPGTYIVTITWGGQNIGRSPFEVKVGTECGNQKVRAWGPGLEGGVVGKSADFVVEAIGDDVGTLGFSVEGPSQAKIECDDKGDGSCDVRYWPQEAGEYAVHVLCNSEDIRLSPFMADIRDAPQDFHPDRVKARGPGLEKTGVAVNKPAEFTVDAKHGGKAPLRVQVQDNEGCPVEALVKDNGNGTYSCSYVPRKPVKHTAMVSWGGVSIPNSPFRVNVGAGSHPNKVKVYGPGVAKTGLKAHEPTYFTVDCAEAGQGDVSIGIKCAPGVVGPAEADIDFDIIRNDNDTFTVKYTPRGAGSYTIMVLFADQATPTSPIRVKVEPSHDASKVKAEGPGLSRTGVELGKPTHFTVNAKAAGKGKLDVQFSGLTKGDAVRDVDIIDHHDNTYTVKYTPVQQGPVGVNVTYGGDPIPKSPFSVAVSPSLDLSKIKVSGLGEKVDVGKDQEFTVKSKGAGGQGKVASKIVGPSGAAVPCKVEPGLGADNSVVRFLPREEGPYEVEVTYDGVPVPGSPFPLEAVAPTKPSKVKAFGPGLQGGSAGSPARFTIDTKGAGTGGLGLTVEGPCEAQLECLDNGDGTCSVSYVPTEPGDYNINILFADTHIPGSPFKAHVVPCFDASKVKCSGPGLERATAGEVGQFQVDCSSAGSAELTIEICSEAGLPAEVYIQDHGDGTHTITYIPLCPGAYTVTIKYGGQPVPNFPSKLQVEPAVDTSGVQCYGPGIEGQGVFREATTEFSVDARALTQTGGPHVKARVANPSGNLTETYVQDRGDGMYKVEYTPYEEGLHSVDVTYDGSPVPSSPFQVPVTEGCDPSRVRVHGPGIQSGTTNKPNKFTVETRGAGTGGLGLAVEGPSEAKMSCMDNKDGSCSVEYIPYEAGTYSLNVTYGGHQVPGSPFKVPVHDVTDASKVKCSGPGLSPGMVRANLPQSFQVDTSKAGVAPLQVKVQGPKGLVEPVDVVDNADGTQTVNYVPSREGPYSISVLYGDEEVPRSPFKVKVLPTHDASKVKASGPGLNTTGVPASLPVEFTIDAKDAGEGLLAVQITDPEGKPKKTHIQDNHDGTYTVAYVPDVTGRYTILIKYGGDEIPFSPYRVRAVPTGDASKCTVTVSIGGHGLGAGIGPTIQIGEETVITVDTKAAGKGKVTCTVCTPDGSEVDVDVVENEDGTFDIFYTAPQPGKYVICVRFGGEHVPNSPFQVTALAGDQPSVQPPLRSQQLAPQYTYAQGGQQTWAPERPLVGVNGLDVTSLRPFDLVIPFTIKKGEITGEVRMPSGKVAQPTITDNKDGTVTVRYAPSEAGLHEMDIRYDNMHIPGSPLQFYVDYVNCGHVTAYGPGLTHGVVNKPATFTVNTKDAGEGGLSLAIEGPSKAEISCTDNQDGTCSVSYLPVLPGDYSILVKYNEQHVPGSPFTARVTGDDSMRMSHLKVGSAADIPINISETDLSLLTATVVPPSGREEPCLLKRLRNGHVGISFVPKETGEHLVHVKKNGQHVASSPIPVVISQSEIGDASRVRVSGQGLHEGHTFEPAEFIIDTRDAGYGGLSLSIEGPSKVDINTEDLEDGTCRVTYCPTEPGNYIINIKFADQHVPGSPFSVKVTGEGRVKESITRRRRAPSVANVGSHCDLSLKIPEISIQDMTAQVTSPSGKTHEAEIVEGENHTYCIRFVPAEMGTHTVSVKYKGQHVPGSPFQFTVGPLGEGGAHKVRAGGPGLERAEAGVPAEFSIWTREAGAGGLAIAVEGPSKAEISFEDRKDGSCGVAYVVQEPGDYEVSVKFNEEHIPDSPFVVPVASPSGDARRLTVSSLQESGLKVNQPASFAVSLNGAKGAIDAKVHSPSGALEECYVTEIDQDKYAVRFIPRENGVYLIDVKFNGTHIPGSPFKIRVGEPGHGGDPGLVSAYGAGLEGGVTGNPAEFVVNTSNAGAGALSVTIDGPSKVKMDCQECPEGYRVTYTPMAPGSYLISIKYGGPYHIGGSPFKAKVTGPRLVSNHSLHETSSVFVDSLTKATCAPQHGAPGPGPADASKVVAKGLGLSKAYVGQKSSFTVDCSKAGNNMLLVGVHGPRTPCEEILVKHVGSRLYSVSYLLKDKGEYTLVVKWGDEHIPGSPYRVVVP
inactive: IRAK-1-4 Inhibitor I -0.046 | ibrutinib -0.111 | [1] 0.031 | ralimetinib 0.035 | [2] -0.086 | [3] -0.112 | [4] 0.049 | pinometostat 0.081 | [5] -0.017 | [6] -0.027 | [7] -0.03 | [8] -0.049 | [9] 0.015 | [10] 0.006 | Nexturastat A 0.092 | vemurafenib 0.021 | [11] 0.075 | [12] 0.044 | givinostat 0.092 | barasertib 0.019

HSPA8 (UniProt E9PK54)
inactive: IRAK-1-4 Inhibitor I -0.051 | ibrutinib -0.012 | [1] 0.015 | ralimetinib -0.161 | [2] 0.058 | [3] 0.141 | [4] 0.074 | pinometostat 0.001 | [5] 0.017 | [6] -0.262 | [7] 0.023 | [8] 0.034 | [9] -0.123 | [10] 0.006 | Nexturastat A 0.227 | vemurafenib -0.036 | [11] 0.026 | [12] -0.098 | givinostat 0.167 | barasertib -0.023

FUT8 (UniProt Q9BYC5)
inactive: IRAK-1-4 Inhibitor I -0.02 | ibrutinib 0.064 | [1] -0.098 | ralimetinib -0.087 | [2] 0.019 | [3] -0.133 | [4] 0.053 | pinometostat 0.065 | [5] 0.105 | [6] 0.077 | [7] -0.05 | [8] -0.047 | [10] 0.037 | Nexturastat A 0.064 | vemurafenib -0.417 | [12] 0.048 | givinostat -0.048 | barasertib -0.014

FHOD1 (UniProt Q9Y613)
inactive: IRAK-1-4 Inhibitor I -0.053 | ibrutinib 0.011 | [1] 0.042 | ralimetinib 0.193 | [2] 0.035 | [3] -0.197 | [4] 0.148 | pinometostat 0.458 | [5] 0.07 | [7] -0.288 | [8] 0.073 | [9] -0.063 | [10] -0.09 | Nexturastat A 0.365 | vemurafenib -0.002 | [11] -0.134 | [12] 0.132 | givinostat 0.024 | barasertib 0.044

HS1BP3 (UniProt Q53T59)
inactive: IRAK-1-4 Inhibitor I 0.004 | ibrutinib -0.029 | [1] -0.117 | ralimetinib 0.038 | [2] -0.059 | [3] -0.038 | [4] 0.086 | pinometostat -0.002 | [5] 0.004 | [7] 0.023 | [8] -0.045 | [9] -0.109 | [10] -0.046 | Nexturastat A 0.052 | vemurafenib 0.132 | [11] 0.021 | givinostat 0.111 | barasertib 0.047

GNAI3 (UniProt P08754)
UniProt P08754, sequence (P08754 whole entry, looked up): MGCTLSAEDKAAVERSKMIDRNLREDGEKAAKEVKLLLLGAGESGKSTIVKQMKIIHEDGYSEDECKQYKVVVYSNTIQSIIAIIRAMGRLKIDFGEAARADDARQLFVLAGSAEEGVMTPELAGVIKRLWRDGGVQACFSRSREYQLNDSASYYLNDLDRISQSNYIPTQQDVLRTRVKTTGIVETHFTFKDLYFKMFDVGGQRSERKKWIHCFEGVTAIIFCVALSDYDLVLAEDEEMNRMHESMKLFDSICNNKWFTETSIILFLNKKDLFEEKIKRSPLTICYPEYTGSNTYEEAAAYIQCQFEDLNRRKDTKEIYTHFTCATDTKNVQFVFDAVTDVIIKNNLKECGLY
active: givinostat -0.263
inactive: IRAK-1-4 Inhibitor I -0.007 | ibrutinib 0.083 | [1] 0.027 | ralimetinib 0.066 | [2] 0.083 | [3] 0.006 | [4] -0.03 | pinometostat 0.024 | [5] 0.02 | [6] 0.038 | [7] 0.125 | [8] -0.012 | [9] -0.07 | [10] -0.021 | Nexturastat A 0.072 | vemurafenib 0.037 | [11] -0.025 | [12] 0.069 | barasertib 0

GLUD1 (UniProt P00367)
inactive: IRAK-1-4 Inhibitor I 0.02 | ibrutinib 0.04 | [1] 0.068 | ralimetinib 0.023 | [2] -0.038 | [3] -0.049 | [4] 0.012 | pinometostat 0.023 | [5] -0.076 | [6] 0.125 | [7] 0.179 | [8] -0.007 | [9] -0.054 | [10] -0.011 | Nexturastat A -0.063 | vemurafenib -0.012 | [11] -0.02 | [12] 0.136 | givinostat -0.062 | barasertib -0.007

HMGN1 (UniProt P05114)
UniProt P05114, sequence (P05114 whole entry, looked up): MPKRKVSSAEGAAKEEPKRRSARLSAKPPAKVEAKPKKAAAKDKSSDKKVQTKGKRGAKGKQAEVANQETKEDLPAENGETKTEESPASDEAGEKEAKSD
inactive: IRAK-1-4 Inhibitor I -0.006 | ibrutinib 0.049 | [1] 0.064 | ralimetinib 0.032 | [2] 0.166 | [3] 0.148 | [4] 0.042 | pinometostat -0.022 | [5] 0.014 | [7] 0.056 | [8] 0.027 | [9] -0.048 | [10] 0.078 | Nexturastat A -0.017 | vemurafenib 0.004 | [11] -0.064 | [12] -0.033 | givinostat -0.119 | barasertib -0.06
active: [6] 0.294
